The supplement of paper PMC6555819

How the values were obtained:
Assay in all cases: PBM binding z-score (relative to random genomic background probes); higher = stronger binding; sequences stand for … in GC…GCGATTGACAGCGTAGAATGAAGG
[1] = tested on: PPARg:RXRa DBDmut IVT, anti-RXR (DBD mutation: RXRa K156A/R161A, NR concentration 270 nM, RXRa partner concentration 90 nM)
How it was run: (§1)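 Custom Agilent 4×180K protein-binding microarrays carried double-stranded probes. Their 34-nt variable regions held direct-repeat seeds, single-nucleotide variants, half-site ablations and random human genomic background sequences. Arrays were incubated 1 h with ligand-free nuclear receptor dimers in PBS pH 7.4, 2% milk, 0.02% Triton X-100, 1 mM DTT, 0.2 mg/mL BSA and 0.4 mg/ml salmon testes DNA. Antibodies against each partner (one per run) detected binding, and scanned fluorescence was regression-normalized. Binding z-scores use random background probes as reference.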

[2] = tested on: PPARg:RXRa IVT, anti-PPARg (NR concentration 270 nM, RXRa partner concentration 90 nM)
How it was run: as §1

[3] = tested on: PPARg DBDmut:RXRa IVT, anti-PPARg (DBD mutation: PPARg1 K132A/R137A, NR concentration 270 nM, RXRa partner concentration 90 nM)
How it was run: as §1

[4] = tested on: PPARg DBDmut IVT, anti-PPARg (DBD mutation: PPARg1 K132A/R137A, NR concentration 270 nM)
How it was run: as §1

[5] = tested on: PPARg homodimer (NR concentration 180 nM)
How it was run: as §1

[6] = tested on: PXR:RXRa (NR concentration 270 nM, RXRa partner concentration 90 nM)
How it was run: as §1

[7] = tested on: PXR homodimer (NR concentration 270 nM)
How it was run: as §1

[8] = tested on: RARa:RXR (NR concentration 270 nM, RXRa partner concentration 90 nM)
How it was run: as §1

[9] = tested on: RARa homodimer (NR concentration 270 nM)
How it was run: as §1

[10] = tested on: RARb:RXRa (NR concentration 270 nM, RXRa partner concentration 90 nM)
How it was run: as §1

Row | Sequence | PBM binding z-score [1] | PBM binding z-score [2] | PBM binding z-score [3] | PBM binding z-score [4] | PBM binding z-score [5] | PBM binding z-score [6] | PBM binding z-score [7] | PBM binding z-score [8] | PBM binding z-score [9] | PBM binding z-score [10]
1 | TCGAGTAGGTTAGGAGCATTCAGAATGGCGTCGA | 1.4 | 0.397 | -0.907 | -1.2 | -0.371 | -0.392 | -0.58 | -0.181 | -0.978 | 0.0424
2 | TCTTGTATATCAAGCAGGTTAAGAAAGCCTGAGT | 1.41 | 0.503 | 0.561 | 1.48 | 0.514 | 0.624 | 0.331 | 0.805 | 0.189 | 0.615
3 | ATCTATAGGTAAAGTTCAGTGAAAGATCGATAGA | 1.31 | 1.74 | 1.49 | 1.19 | 1.41 | 1.99 | 1.33 | 1.21 | 1.04 | 2.62
4 | TTACCAAGGTGAAAGGTCGTTGATGCACGCCTTG | 2.84 | 4.92 | 0.117 | -0.276 | 1.41 | 3.96 | 0.351 | 5.27 | 0.055 | 3.04
5 | TCATATAGGTAAGACAGGTGAAAGTCGGCATCTA | 3.27 | 2.39 | 0.585 | 1.03 | 0.477 | 0.625 | 0.645 | 0.925 | 1.31 | 0.61
6 | CAAACTAGGTCACCGGAAGGTCAAAGTACGCATG | 8.79 | 8.9 | 4.79 | 1.89 | 9.62 | 6.54 | 1.85 | 8.16 | 4.07 | 5.38
7 | CAAACTAGGTCGCAGAGGTCAAAGTCCGTGCGTA | 6.57 | 7.05 | 2.76 | 1.62 | 3.69 | 6.55 | 7.19 | 7.01 | 1.48 | 4.5
8 | TCTAGCAGGCCAGAGGGACACTCAAGAGGTACGG | 0.376 | -0.183 | -1.54 | -1.73 | -1.07 | -0.803 | -0.661 | -1.02 | -0.883 | 0.0919
9 | CCTACCAGGCCAATCTGGGTCACTCAAGGCTTGA | 3.85 | 5.15 | -0.114 | -1.08 | 1.37 | 1.39 | 0.0886 | 1.66 | 0.203 | 1.71
10 | GCGACTGGGGCATCAGGAGGTTACCATAACTTAA | 3.82 | 3.59 | -0.435 | -0.747 | 0.816 | 0.63 | -0.0464 | 1.16 | -0.466 | 1.21
11 | ATCTCTCGGTAAAGTTCAGTGAAAGATCGATAGA | 0.0239 | 0.915 | 0.801 | 1.45 | 1.63 | 2.11 | 1.75 | 1.59 | 1.08 | 2.84
12 | TCTTGTAGATCAGCAGGTTTAGAAAGCTGGCCAA | 1.21 | -0.135 | -0.815 | -0.0639 | -0.866 | -0.251 | -0.893 | -0.334 | -0.74 | -0.387
13 | TCATATAGGTAAATGCAAGGTGAAAGTCCGATCT | 4.1 | 3 | 0.862 | 1.12 | 1.16 | 1.03 | 0.736 | 1.86 | 0.975 | 1.19
14 | ATACCAAGGTGATTGTGAGGTCGTTGATACTAAC | 0.693 | 1.27 | 0.771 | 0.654 | 1.27 | 3.13 | 2.05 | 2.22 | 0.72 | 1.41
15 | CATCCAAGGTCAATGCTAGGTCAGTGAAAGCATT | 3.38 | 4.16 | 0.505 | 0.239 | 5.51 | 4.73 | 1.76 | 5.95 | 2.23 | 5.04
16 | ATACCTAGGTGATCGTGAGGTCGTTGATACTAAC | 1.24 | 1.46 | 0.324 | 0.924 | 0.783 | 2.64 | 2 | 2.04 | 0.311 | 1.09
17 | CGAACTAGGTCATTGACAGGACAGTGTATAGTAA | 7.92 | 8.25 | 2.44 | 1.65 | 2.13 | 1.67 | 0.281 | 2.47 | 0.571 | 3.63
18 | CGTCCAAGGTCAGCAGGTCAGTGGAAGCGACGTG | 2.83 | 3.58 | -0.161 | -0.183 | 2.96 | 3.57 | 0.377 | 4.3 | 0.462 | 5.23
19 | CCTATTAGTTGACCATAAGGGCAACAGAAGCTCG | 0.409 | 0.628 | -0.0621 | 0.417 | 1.95 | 0.896 | 0.847 | 1.15 | 1.6 | 1.42
20 | AATACAGGGTCATCGTAGGACAGAGTACGCACAG | 2.91 | 4.34 | 1.42 | 1.38 | 2.54 | 4.92 | 0.871 | 4.82 | 0.937 | 4.22
21 | TCGAGTAGGTTAGAGGCATTCAGAATGGCGTCGA | 1.65 | 0.965 | -0.829 | -0.771 | 0.087 | -0.51 | -0.852 | -0.767 | -0.955 | 0.0217
22 | ACTTACGGGCCAACGAGGTTATAGCACGCGTATA | 0.992 | 0.418 | 0.118 | 0.119 | 0.076 | 1 | 0.334 | 1.16 | 0.0529 | 1.05
23 | CGAACTAGGTCAGAACAGGACAGTAAAGGATGAT | 7.08 | 7.22 | 1.86 | 1.17 | 1.1 | 1.02 | 0.0829 | 1.26 | 0.18 | 2.92
24 | CGAACGAGGGCATGAGTTGATAGCCAATGCCGAT | 3.14 | 2.29 | 0.281 | -0.251 | 0.292 | 0.342 | -0.25 | 0.497 | -0.133 | 2.01
25 | CCTCTGAGGACAGAAGGTCAGAGCTGTCCGCTTT | 0.612 | 0.36 | -0.397 | -1.71 | 1.53 | 1.95 | -0.313 | 2.59 | -0.25 | 3.44
